Assay outcomes as filed in PubChem BioAssay.
Pol kappa inh: inhibitors of human DNA polymerase kappa; Q9UBT6; purified Pol kappa, fluorescent DNA synthesis assay, 10 min; Potency, µM (series often up to 107 µM), actives largely listed as inhibitors; hit rate 0.53% among 400,000
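Enzyme at 10 nM met test compounds for 15 min at room temperature. Substrate addition (50 nM final) began the reaction, which was monitored by fluorescence at 0 and 10 min.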
FEN1 inh: blocks human flap endonuclease 1; hit rate 0.35% among 390,000; Recombinant FEN1 flap cleavage, fluorescence, 15 min; P39748; AID 588795; Potency, µM (titrated, usually from 114 µM), actives largely listed as inhibitors; note: nearly all actives have a fitted effect of over 65% in size
Target sequence (P39748 whole entry, looked up): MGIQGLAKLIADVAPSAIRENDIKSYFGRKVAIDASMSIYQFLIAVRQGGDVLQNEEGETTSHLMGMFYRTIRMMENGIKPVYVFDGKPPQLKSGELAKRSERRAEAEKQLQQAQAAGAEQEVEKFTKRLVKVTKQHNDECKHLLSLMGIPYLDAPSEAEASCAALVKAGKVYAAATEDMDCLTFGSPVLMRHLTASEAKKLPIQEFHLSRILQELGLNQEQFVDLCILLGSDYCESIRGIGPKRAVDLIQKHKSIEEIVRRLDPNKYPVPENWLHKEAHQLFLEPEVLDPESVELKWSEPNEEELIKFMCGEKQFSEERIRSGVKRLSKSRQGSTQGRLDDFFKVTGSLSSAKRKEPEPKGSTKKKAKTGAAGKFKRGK
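Recombinant FEN1 (10 nM) was preincubated with pin-transferred compounds for 15 min at room temperature, then flap DNA substrate (50 nM final) was added. Plates were read at 0 and 15 min, and normalized concentration–response data were fitted to a four-parameter Hill equation.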
POLB inh: blocks human DNA polymerase beta activity | P06746 | Pol beta primer extension/strand displacement, fluorescence kinetic | Potency, µM (highest dose often 114 µM), most hits filed as inhibitors | hit rate 1.3% among 340,000
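Values derive from four-parameter Hill fits of normalized kinetic data: reads at 0 and 10 min following addition of 50 nM substrate to 10 nM Pol beta preincubated 15 min with compound.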
Pol eta inh: blocks human DNA polymerase eta activity. AID 588591. hit rate 1.2% among 390,000. recombinant Pol eta, fluorescent DNA replication assay. Potency, µM (top dose mostly 114 µM), actives largely listed as inhibitors
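Pol eta (10 nM) was preincubated with compounds for 15 min at room temperature, after which fluorescent replication substrate (50 nM final) was added to start the reaction. Fluorescence was read kinetically at 0 and 10 min.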
Pol iota inh: blocks human DNA polymerase iota activity; Q9UNA4; hit rate 1% among 390,000; Pol iota fluorescent replication assay, 10 min; Potency, µM (highest dose often 115 µM), usual class: inhibitors
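Pol iota at 10 nM preincubated 15 min with compounds at room temperature; reaction started with fluorescent substrate, 50 nM final. Fluorescence read kinetically at 0 and 10 min; buffer-only wells as negative control.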
TDP1 inh: inhibitors of human tyrosyl-DNA phosphodiesterase TDP1. recombinant TDP1, AlphaScreen DNA substrate cleavage. Potency, µM (titrated, usually from 130 µM), hits mostly inhibitors. Q9NUW8. AID 485290. hit rate 0.28% among 350,000; note: nearly all actives have a fitted effect of over 40% in size
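Recombinant human Tdp1 (E. coli-expressed, 1 nM final) preincubated with compounds 15 min at room temperature, then 5'-biotin/3'-phosphotyrosine-FITC DNA substrate (15 nM final) added for 5 min. AlphaScreen beads (10 ug/ml final) added 10 min; cleavage lowers signal.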
A number is an active result; - = inactive; ? = inconclusive; . = no result shown; [ ] = dose if it differs, or a comment. Most compounds without a hit are left out; they make up all but 2.4% or so of the library. Calls come from the whole dose curve; as a rule, active = well fitted curve in the direction sought with a large enough effect; inconclusive = small, poorly fitted or top-dose-only effect, or another doubt; inactive = no such curve, though single readings can be large; an effect the other way counts as inactive or inconclusive.

SMILES | Pol kappa inh | FEN1 inh | POLB inh | Pol eta inh | Pol iota inh | TDP1 inh
O=C(COc1ccc(Cl)cc1Cl)NCc1ccco1 | - | - | - | - | - | -
COc1cc(/C=C2\C(=N)N3N=C(C)SC3=NC2=O)cc(Cl)c1OCCOc1ccc(NC(C)=O)cc1 | - | - | - | 89µM | ? | .
O=c1cc(-c2ccccc2)oc2cc(O[C@@H]3O[C@H](CO)[C@@H](O)[C@H](O)[C@H]3O)c(O)c(O)c12 | 10µM | . | . | . | . | .
COC(=O)c1cc2sc(C)cc2n1CC(=O)Nc1ccc(C)cc1Cl | - | - | - | - | - | -
CC(=O)c1cccc(CN2CCCC(C(=O)Nc3ccc(-c4ccco4)cc3)C2)c1 (stereo not given) | - | - | - | ? | 45µM | -
O=C(Cc1ccc(S(=O)(=O)N2CCCC2)s1)N1CCN(c2ccccc2)CC1 | - | - | 32µM | - | - | .
Cc1cccc(NC(=O)C2CCCN(S(=O)(=O)c3c(C)noc3/C=C/N(C)C)C2)c1C (stereo not given) | - | - | - | - | - | -
O=C(N/N=C/c1cccc([N+](=O)[O-])c1)c1ccc(Br)cc1 | ? | - | - | - | ? | -
NC(=O)c1ccc(N=Cc2c(O)ccc3ccccc23)cc1 | - | - | . | - | ? | .
C=C(C(C)=O)C(O)/C=C/c1ccco1 (stereo not given) | . | . | . | . | . | 11µM
COc1nc(N)nc(NC(=O)c2cccs2)c1N=O | - | - | . | - | 28µM | .
CCCCC1CCC(C(=O)N2CC(=O)Nc3ccc(C)cc3C2c2ccc(F)cc2)CC1 (stereo not given) | - | - | - | - | - | -
CCOc1ccc(CCNC(=O)Cn2nc(C)n3c(cc4occc43)c2=O)cc1OCC | - | - | - | - | - | -
Cc1ccc(NC(=O)c2cc(=O)n(Cc3ccccc3)c(=O)[nH]2)cc1C | - | - | 40µM | - | ? | -
O=C(O)CCc1ccc(-c2ccc(Br)cc2)n1CC(=O)O | - | - | 35µM | ? | ? | -
C=C(C)C(=O)Nc1cccc(C2=NOC3(C2)C[C@@H](C(N)=O)N(C(=O)c2ccc(OC)cc2)C3)c1 (stereo not given in full) | 14µM | ? | 2.8µM | 2.8µM | 7.1µM | 11µM
COc1ccc(NC(=O)CSc2nc(O)cc(=O)n2-c2ccccc2)cc1 | - | - | ? | - | 79.4µM | -
Oc1c(C=Nc2ccc(Cl)cn2)sc2ccccc12 | - | - | - | - | - | -
Cc1ccccc1C(=O)OCc1cc(=O)n2nc(-c3cccs3)sc2n1 | - | - | 32µM | - | ? | -
O=C(N/N=C/c1cc(Br)c(Br)o1)c1cc2ccccc2o1 | - | - | ? | - | ? | 50µM
O=C(Nc1ccc(S(=O)(=O)Nc2ncccn2)cc1)c1ccccc1Cl | - | - | ? | - | - | -[2.28 µM]
O=C(CCCN1C(=O)c2ccccc2C1=O)Nc1sc2c(c1C(=O)NCc1ccco1)CCC2 | - | - | 20µM | - | ? | -
COc1ccc(-c2nc3c(=O)n(C)c(=O)nc-3n(C)n2)cc1 | - | - | . | . | - | -
CCCc1nc2scc(-c3ccccc3)c2c(=O)n1N | - | - | - | - | - | -
O=C(c1ccco1)N1CCN(C(=O)c2ccc(COc3ccc4c(c3)CCC4)o2)CC1 | - | - | 89.1µM | ? | ? | -
SMILES | Pol kappa inh | FEN1 inh | POLB inh | Pol eta inh | Pol iota inh | TDP1 inh
COCCn1c(C)cc(O)c(C(c2cccc(F)c2)N2CCN(c3ccccc3)CC2)c1=O (stereo not given) | - | - | - | - | - | -
COc1cc(/C=C(\C#N)C(=O)Nc2cccc(C(=O)O)c2)ccc1OCc1ccc(F)cc1 | - | ? | 45µM | 50µM | ? | 56µM
COc1cccc(Cn2cccc(NC(=O)Nc3ccccc3C)c2=O)c1 | - | - | - | - | 13µM | -
CCc1ccc(-n2nnc(-c3nsc(NC(=O)c4ccccc4Cl)n3)c2C)cc1 | - | - | ? | - | - | -
COc1ccc(NC(=O)CSc2nnnn2C2CCCCC2)cc1 | - | - | - | - | - | -
Cc1cc(Nc2ccc(Br)cc2)n2nc(-c3ccccc3C)nc2n1 | - | - | - | - | - | -
CSc1ccc(/C=C/C(=O)NC(=O)c2ccccc2O)cc1 | - | - | 35µM | - | ? | -
CCOc1ccc(NC(=O)Cn2cc(S(=O)(=O)NC)c(S(=O)(=O)NC)c2)cc1 | - | - | - | - | - | -
O=C(COC(=O)/C=C/c1cccc(Br)c1)NC1CCCCC1 | - | - | . | - | - | -
COc1ccccc1NC(=O)CCN1CCN(CCC(=O)Nc2ccccc2OC)CC1 | . | . | - | . | . | -
O=C(c1cc2cc([N+](=O)[O-])ccc2oc1=O)n1cccn1 | 79.4µM | - | 31.6µM | 31.6µM | ? | -
CCOC(=O)c1cc(OC(=O)c2ccc(OC)c(OC)c2)n(-c2ccccc2)n1 | - | - | - | - | - | -
O=C(O)CC/C(=C\c1cc([N+](=O)[O-])ccc1Cl)c1nc2ccccc2s1 | - | - | - | - | - | -
Cn1nc2c(c1C(=O)N1CCCC(C(=O)c3cc(F)ccc3F)C1)CCCC2 (stereo not given) | - | - | - | - | - | .
CCCCCCCCN1[C@@H](CC(C)=O)c2ccc(/C=C/C(C)=O)cc2S1(=O)=O | - | - | . | . | ? | .
COc1cccc(NC(=O)c2oc3ccccc3c2NC(=O)c2ccccc2C)c1 | - | - | - | - | - | -
Cc1ccc(NC(=O)/C(C#N)=C(\N)C(Cl)(Cl)Cl)nc1 | - | - | - | 44.7µM | - | -
Cc1ccccc1NC(=O)Cn1c(O)c(N=NC(=O)c2ccccc2O)c2ccccc21 | ? | - | 10µM | ? | ? | -
O=C(Cc1ccc(S(=O)(=O)N2CCOCC2)s1)Nc1ccccc1Br | ? | - | 35µM | ? | ? | -
CNc1cccc(S(=O)(=O)N2CCN(S(=O)(=O)c3ccc4c(c3)OCCO4)CC2)c1 | . | . | . | . | . | -
CCc1nnc(NS(=O)(=O)c2ccc(N/C=C\C(=O)c3cccc(OC)c3)cc2)s1 | - | - | - | - | - | -
CCOC(=O)c1cccc(NC(=O)c2cncc(Br)c2)c1 | 79µM | - | - | - | 89µM | -
Cc1nn(-c2ccccc2)c(Cl)c1C(=O)NCc1cccs1 | - | - | 13µM | ? | ? | -
CC(C)CCNC(=O)c1c[nH]c2ccc(S(=O)(=O)N3CCC4(CC3)OCCO4)cc2c1=O | - | - | 35µM | - | - | -
O=c1ccc2cc3c4c(c2o1)CCCN4CCC3 | - | - | - | ? | ? | .
CC(NS(=O)(=O)c1ccccc1)C(=O)NC1CCCC1 (stereo not given) | - | - | ? | 79µM | - | -
COc1ccc(NC(=O)NNC(=O)c2ccc(-c3ccccc3)cc2)cc1 | - | - | 7.9µM | - | ? | -
Cc1cccc(N2CCN(C(=O)C3CCN(C(=O)c4cc5sccc5n4C)CC3)CC2)c1C | - | - | - | - | - | -
